Key:
Assay in all cases: PBM binding z-score (relative to random genomic background probes); higher = stronger binding; sequences stand for … in GC…GCGATTGACAGCGTAGAATGAAGG
[1] = system: FXR:RXRa (NR concentration 270 nM, RXRa partner concentration 90 nM)
Summary of the method: (§1)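 Ligand-free nuclear receptor dimers were applied to custom Agilent 4×180K protein-binding microarrays whose double-stranded probes carried direct-repeat seeds, single-nucleotide variants, half-site ablations and random human genomic background sequences in 34-nt variable regions. Incubation lasted 1 h. Binding z-scores were computed against the random background probes from regression-normalized fluorescence.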

[2] = system: LXRa:RXRa (NR concentration 270 nM, RXRa partner concentration 90 nM)
Summary of the method: as §1

[3] = system: LXRa homodimer (NR concentration 270 nM)
Summary of the method: as §1

[4] = system: LXRb:RXRa (NR concentration 270 nM, RXRa partner concentration 90 nM)
Summary of the method: as §1

[5] = system: LXRb homodimer (NR concentration 270 nM)
Summary of the method: as §1

[6] = system: PPARa:RXRa (NR concentration 270 nM, RXRa partner concentration 90 nM)
Summary of the method: as §1

[7] = system: PPARg:RXRa (NR concentration 180 nM, RXRa partner concentration 90 nM)
Summary of the method: as §1

[8] = system: PPARg:RXRa 270nM:90nM, anti-RXR (NR concentration 270 nM, RXRa partner concentration 90 nM)
Summary of the method: as §1

[9] = system: PPARg:RXRa 30nM:10nM, anti-RXR (NR concentration 30 nM, RXRa partner concentration 10 nM)
Summary of the method: as §1

[10] = system: PPARg:RXRa 90nM:30nM, anti-RXR (NR concentration 90 nM, RXRa partner concentration 30 nM)
Summary of the method: as §1

[11] = system: PPARg:RXRa DBDmut IVT, anti-RXR (DBD mutation: RXRa K156A/R161A, NR concentration 270 nM, RXRa partner concentration 90 nM)
Summary of the method: as §1

[12] = system: PPARg:RXRa IVT, anti-PPARg (NR concentration 270 nM, RXRa partner concentration 90 nM)
Summary of the method: as §1

[13] = system: PPARg DBDmut:RXRa IVT, anti-PPARg (DBD mutation: PPARg1 K132A/R137A, NR concentration 270 nM, RXRa partner concentration 90 nM)
Summary of the method: as §1

[14] = system: PPARg DBDmut IVT, anti-PPARg (DBD mutation: PPARg1 K132A/R137A, NR concentration 270 nM)
Summary of the method: as §1

[15] = system: PPARg homodimer (NR concentration 180 nM)
Summary of the method: as §1

[16] = system: PXR:RXRa (NR concentration 270 nM, RXRa partner concentration 90 nM)
Summary of the method: as §1

[17] = system: PXR homodimer (NR concentration 270 nM)
Summary of the method: as §1

[18] = system: RARa:RXR (NR concentration 270 nM, RXRa partner concentration 90 nM)
Summary of the method: as §1

[19] = system: RARa homodimer (NR concentration 270 nM)
Summary of the method: as §1

[20] = system: RARb:RXRa (NR concentration 270 nM, RXRa partner concentration 90 nM)
Summary of the method: as §1

Sequence | PBM binding z-score [1] | PBM binding z-score [2] | PBM binding z-score [3] | PBM binding z-score [4] | PBM binding z-score [5] | PBM binding z-score [6] | PBM binding z-score [7] | PBM binding z-score [8] | PBM binding z-score [9] | PBM binding z-score [10] | PBM binding z-score [11] | PBM binding z-score [12] | PBM binding z-score [13] | PBM binding z-score [14] | PBM binding z-score [15] | PBM binding z-score [16] | PBM binding z-score [17] | PBM binding z-score [18] | PBM binding z-score [19] | PBM binding z-score [20]
GCTAGTTGGTCAGTAAAAGGTCAAACACCGGTCG | 3.88 | 5.14 | 6.12 | 4.91 | 1.54 | 4.71 | 2.68 | 4.45 | 2.84 | 4.37 | 1.17 | 2.62 | -0.0315 | 0.251 | 4.94 | 5.21 | 1.94 | 6.29 | 1.53 | 4.13
GCAGACAGGTGAAACGGAGGTAACTCAGGGTGGC | -0.223 | 0.247 | -0.497 | -0.0336 | -0.922 | 0.977 | 0.646 | 0.393 | -0.282 | 0.0488 | 1.09 | 0.463 | -0.413 | -1.08 | -0.308 | 0.0496 | -0.337 | 0.668 | -0.627 | 0.729
TCTATTAGTTGAAGGGTAACCGACGAGTCCGTTT | 1.06 | 1.12 | 0.425 | 1.17 | 0.781 | 1.35 | 0.607 | 2.8 | 4.16 | 3.37 | 2.52 | 0.636 | 0.556 | 0.761 | 1.56 | 1.03 | 0.714 | 1.09 | 1.6 | 0.96
CCTTACGGGTCATGGTTATAGCACGGGTGGTACG | 5.13 | 3.14 | -0.115 | 2.68 | -0.0469 | 4.97 | 3.99 | 4.19 | 1.44 | 3.03 | 1.34 | 3.31 | 0.473 | -0.548 | 1.58 | 2.96 | 0.0669 | 3.6 | 0.484 | 3.64
TAGCCTAGGTCATGAGCCAGTATACCACGCGAAC | 4.38 | 3.4 | 0.262 | 2.43 | 0.0464 | 3.93 | 3.35 | 2.98 | 0.892 | 2.05 | 1.81 | 3.11 | -0.211 | 0.0511 | 1.45 | 1.61 | -0.537 | 2.64 | 0.534 | 3.58
CATCGGAGGACAACAGGAGGTCAGAGCTGCCAGA | 1.42 | 2.43 | 2.12 | 1.91 | -0.192 | 2.39 | 0.842 | 0.724 | -0.516 | 0.267 | 0.575 | 1.3 | -0.47 | -0.762 | 1.51 | 2.23 | 0.834 | 2.69 | 0.396 | 3.08
GATGCTAGGTCAACTGATGGTCAGCTAAAGCTCG | 3.82 | 3.15 | 0.377 | 2.11 | 0.0631 | 3.62 | 2.79 | 2.97 | 0.474 | 1.77 | 3.82 | 3.75 | -0.0408 | -0.329 | 1.48 | 1.45 | -0.415 | 2.58 | -0.157 | 4.11
ATCTCTAGGCAAGACTCAGTTCAGTGAAGAACGC | -0.14 | 0.0146 | -0.0156 | -0.438 | -0.221 | -0.499 | 0.011 | -0.156 | -0.193 | -0.262 | 0.117 | -0.103 | 0.0484 | -0.188 | 0.522 | 0.202 | 0.453 | -0.255 | -0.0609 | -0.159
CCGAGTAAGTTATGGGGCATTCAGGCAACGGTGA | -0.323 | -0.322 | -0.465 | -0.146 | -0.649 | -0.0291 | 0.19 | 0.385 | -0.496 | 0.0497 | 0.876 | 0.12 | 0.0533 | -0.856 | 0.399 | -0.507 | -0.558 | -0.445 | -0.0178 | -0.111
GCTTGTAGTTCAAGGTTAAGAAAGACTAAGCTAA | 1.52 | 2.43 | 0.162 | 1.53 | -0.369 | 2.55 | 0.724 | 2.09 | 0.473 | 1.18 | -0.00904 | 0.825 | 0.1 | 0.576 | 0.358 | 1.71 | 0.883 | 1.74 | 0.195 | 2.61
ACTCGGAGGACAAAGGTCGGAGCTACGCCAGTGA | 0.927 | 1.18 | -0.439 | 0.689 | -0.291 | 2.9 | 4.62 | 5.7 | 3.54 | 5.62 | -0.0622 | 1.75 | -0.143 | -0.29 | 0.786 | 1.29 | -0.332 | 1.84 | -0.447 | 2.34
CCTTACGGCTCACTCCAGGTTATAGCATCGGAGT | 0.29 | 0.942 | 1.31 | 0.0567 | 0.303 | -0.0224 | 0.265 | -0.277 | 0.181 | -0.238 | 0.594 | -0.0865 | -0.339 | -0.313 | 0.301 | -0.0761 | 0.257 | 0.372 | 0.095 | 0.00286
TAGCCTAAGTCAGATCGGGCCAGTATACGCTATA | 0.0829 | -0.914 | -0.748 | -0.879 | -0.805 | -0.43 | 0.157 | -0.628 | -0.321 | -0.556 | -0.799 | -0.632 | -0.42 | -0.19 | -0.984 | -0.436 | -0.363 | -0.593 | -0.92 | -0.258
TCATATAGGTAAATGCTAGGGGAAAGTCCGATCT | 0.958 | 0.949 | 0.455 | 0.865 | 0.134 | 1.21 | 0.788 | 2.13 | 3.88 | 3.25 | 4.25 | 2.11 | 1.09 | 1.29 | 0.609 | 0.434 | 0.33 | 0.628 | 1.4 | 0.327

Source: the supplement of paper PMC6555819
